DT40 TDP1 CPT = DT40-hTDP1 cell growth loss with CPT | chicken DT40 Tdp1-/-;hTDP1 cells + 20 nM CPT, ATP luminescence, 48 h | Potency, µM (titrated, usually from 46.2 µM), for inactives: at the top dose activity change, negative = growth inhibition, most hits filed as inhibitors | 12% of 420,000 active; also: nearly all actives have a fitted effect of over 55% in size
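Cell growth measured by CellTiter-Glo luminescence after a minimum 48 h, 37 C compound exposure with 20 nM CPT in Tdp1-knockout DT40 cells stably expressing hTDP1, seeded 400/well; qHTS titration format.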
KB-3-1 cytotox = KB-3-1 parental cell cytotoxicity | KB-3-1 viability, CellTiter-Glo ATP luminescence, 72 h | Potency, µM (series often up to 46.1 µM), hits mostly cytotoxic | 1.4% of 400,000 active | AID 1347075; also: nearly all actives have a fitted effect of over 60% in size
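Using CellTiter-Glo luminescence, growth of non-resistant KB-3-1 adenocarcinoma cells is assessed 72 h after pin-tool compound addition at 37 °C. Normalized responses across the concentration series yield fitted curves.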
KB-V1 cytotox = kills drug-selected multidrug resistant KB-V1 cells; 3.4% of 400,000 active; Potency, µM (doses to about 46.1 µM), most hits filed as cytotoxic; KB-V1 MDR cells viability, CellTiter-Glo, 72 h; AID 1347076; also: nearly all actives have a fitted effect of over 60% in size
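KB-V1, DMEM (no phenol red) + 10% FBS; cpd pin-transferred, titration series; 72 h, 37 degrees C; CellTiter-Glo, luminescence. Data normalized, curve-fit.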
HT1080NT lethal = kills 2HG-producing HT-1080-NT fibrosarcoma cells; HT-1080-NT fibrosarcoma viability, CellTiter-Glo ATP luminescence, 48 h; AID 686970; Potency, µM (doses to about 46.1 µM), for inactives: at the top dose activity, negative = less viability, actives largely listed as cytotoxic; 1.6% of 360,000 active;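 also: NT is the 2HG producing partner of a matched IDH1 knockdown line; 0% = DMSO-treated cells and -100% = media-only wells without cells; nearly all actives have a fitted effect of over 55% in size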
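Toxicity toward the 2HG-producing NT line was scored as %Activity, normalised to DMSO and no-cell wells, from CellTiter-Glo luminescence after 48 hours' treatment.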
DT40 TDP1 no CPT = qHTS for Inhibitors of human tyrosyl-DNA phosphodiesterase 1 (TDP1): qHTS in cells in absence of CPT; AID 686978, 2013; Potency, µM (series often up to 46.2 µM), without a hit: at the top dose activity change, negative = growth inhibition, actives largely listed as inhibitors; DT40 Tdp1-/- hTDP1 cells, no CPT, ATP luminescence, 48 h; 15% of 420,000 active; also: nearly all actives have a fitted effect of over 55% in size
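Cells were dispensed at 400 per well, compounds added by pin tool, plates incubated ≥48 hr at 37 °C, then CellTiter-Glo added for 30 min at room temperature before luminescence reading. Line: DT40 Tdp1-/- complemented with hTDP1; camptothecin omitted.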
HT1080 IDH1KD tx = kills HT-1080 cells with IDH1 knockdown; HT-1080 IDH1 knockdown viability, ATP luminescence, 48 h; Potency, µM (series often up to 46.1 µM), for the others: at the highest dose activity, negative = toxicity, usual class: cytotoxic; 2% of 360,000 active; AID 686971;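 also: 0% = DMSO wells and -100% = cell-free medium wells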
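Luminescent ATP read-out (CellTiter-Glo, 10 min at room temperature) after 48 h compound exposure at 37 °C gave viability of IDH1-knockdown HT-1080 cells. Activity was normalised to DMSO and cell-free wells, then fitted as concentration-response curves.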
Numbers without * were called inactive; i = inactive; u = inconclusive; x = no result given; [ ] = dose if it differs, or a comment. Shown are actives, neighbours in structure and some others; about 19% of the full set was active somewhere. Calls follow the shape of the dose curve; as a rule, active = well fitted curve in the direction sought with a large enough effect; inconclusive = small, poorly fitted or top-dose-only effect, or another doubt; inactive = no such curve, though single readings can be large; an effect the other way counts as inactive or inconclusive. Unless noted, % is scaled to controls: 0 for no effect and ±100 for the full control effect; potency is read from the fitted curve at half-maximal effect.

SMILES	DT40 TDP1 CPT	KB-3-1 cytotox	KB-V1 cytotox	HT1080NT lethal	DT40 TDP1 no CPT	HT1080 IDH1KD tx
O=C(O)CC(CC(=O)O)(C(=O)O)c1ccccc1	0.9%	i	i	4.2%	6.6%	12.5%
CN(c1ccccc1)S(=O)(=O)c1cccc(C(=O)NC2CCCC2)c1	u	x	x	-4.2%	u	-0.2%
O=C(c1ccc2ccccc2c1)N1CCN(c2ccc(O)cc2)CC1	u	i	23.1µM*	-8.4%	u	-10.9%
CC(=O)N1CCCc2cc(S(=O)(=O)N3CCC(C(=O)NCc4ccccc4Cl)CC3)ccc21	u	i	u	x	23.1µM*	x
CCN(CC)CCCNC(=S)N1CCC(c2nc3ccccc3[nH]2)CC1	-6.8%	i	i	3.4%	11.2%	9.4%
Cc1ccc(OCCNc2ccc(S(=O)(=O)N3CCCC3)cn2)cc1	-8.1%	i	u	-20.5%	u	-23.8%
O=C1NC(Cc2ccc(O)cc2)c2nc3cc(F)c(F)cc3c(=O)n2-c2cc3ccccc3cc21 (configuration not stated)	u	u	i	u	u	18.4µM*
COc1cc2nc(Cl)nc(N3CCCCC3)c2cc1OC	-15.0%	i	i	-0.1%	25.9µM*	2.2%
CN(c1ccc(C(=O)N2CCCCC2)cc1)S(=O)(=O)c1ccccc1	13µM*	i	i	-6.8%	8.2µM*	u
Cc1ccc([C@H]2N[C@]3(CCCN(Cc4cccn4C)C3=O)[C@H]3C(=O)N(C)C(=O)[C@@H]23)cc1	u	i	u	-11.8%	u	-8.0%
COC(=O)c1sccc1S(=O)(=O)NC(C)c1cnn(-c2ccc(OC)cc2)c1C (configuration not stated)	-29.0%	i	i	-5.2%	u	-0.2%
COc1ccc(C(=O)COC(=O)c2cnc(C)cn2)c(OC)c1	8.1%	i	u	9.2%	5.3%	4.3%
COC(=O)C1=C(C)NC(C)=C(C(=O)OC)C1c1ccc(-c2cccc(Cl)c2Cl)o1	u	i	16.4µM*	-17.6%	u	-27.8%
O=C(N/N=C/c1c(O)ccc2ccccc12)c1ccc[n+](CCO)c1	29.1µM*	i	u	-27.5%	u	u
Cc1ccc(C(=O)N2CCN(c3ccc(C(F)(F)F)cn3)CC2)o1	u	u	20.6µM*	-0.7%	u	4.6%
O=C(c1ccc2c(c1)OCO2)N(CC1CCCO1)C1(C(=O)NC2CCCCC2)CCCCC1 (configuration not stated)	u	i	u	9.8%	u	2.7%
CNc1ncnc2c1ncn2[C@H]1CN(Cc2ccc(OC)cc2)C[C@@H](CO)O1	-20.5%	i	i	2.4%	u	12.2%
O=C(CSc1ccc2ccccc2c1)N1CCN(c2ccc(O)cc2)CC1	13µM*	i	i	-16.2%	11.6µM*	u
Clc1cccc(OCCN2CCN(CCOc3cccc(Cl)c3)CC2)c1	2.91µM*	16.4µM*	i	u	2.31µM*	u
COc1ccc(N2CCN(CCCNC(=O)c3ccc4nc(Cc5ccccc5)oc4c3)CC2)cc1	6.51µM*	u	i	x	6.51µM*	x
COc1cccc(-c2ccc(NC(=O)C3CCCN(Cc4cc(C)[nH]n4)C3)cc2)c1 (configuration not stated)	u	i	u	-16.8%	u	u
CCOCC(=O)Nc1ccc(-c2cn3cccnc3n2)cc1	14.6µM*	i	i	5.0%	-27.2%	22.2%
CC1CN(C(=O)c2cc(S(=O)(=O)N3CCCCC3)ccc2Cl)CC(C)O1 (configuration not stated)	16.4µM*	i	20.6µM*	11.6%	11.6µM*	5.5%
CN(C)c1ccc(CNC(=O)CN2C(=O)c3cccnc3Oc3ccc(Cl)cc32)cc1	u	i	i	x	u	x

Assay outcomes from PubChem BioAssay.
